Measured values as given in PMC4336329 (PLoS ONE, 2015).
Among all 310,000 compounds or so, about 14,000 (4.5%) showed an effect of 50% or more. Effects have a minus sign here. What follows is part of a selection rich in strong results, with near analogues and random picks from the rest.

The compounds below were run against human ether-à-go-go-related gene (hERG) potassium channel (human, UniProt Q12809) (assay: primary screen, population patch clamp on CHO cells stably expressing hERG; higher = less effect of the substance).
Sequence of human ether-à-go-go-related gene (hERG) potassium channel (Q12809 whole entry, looked up): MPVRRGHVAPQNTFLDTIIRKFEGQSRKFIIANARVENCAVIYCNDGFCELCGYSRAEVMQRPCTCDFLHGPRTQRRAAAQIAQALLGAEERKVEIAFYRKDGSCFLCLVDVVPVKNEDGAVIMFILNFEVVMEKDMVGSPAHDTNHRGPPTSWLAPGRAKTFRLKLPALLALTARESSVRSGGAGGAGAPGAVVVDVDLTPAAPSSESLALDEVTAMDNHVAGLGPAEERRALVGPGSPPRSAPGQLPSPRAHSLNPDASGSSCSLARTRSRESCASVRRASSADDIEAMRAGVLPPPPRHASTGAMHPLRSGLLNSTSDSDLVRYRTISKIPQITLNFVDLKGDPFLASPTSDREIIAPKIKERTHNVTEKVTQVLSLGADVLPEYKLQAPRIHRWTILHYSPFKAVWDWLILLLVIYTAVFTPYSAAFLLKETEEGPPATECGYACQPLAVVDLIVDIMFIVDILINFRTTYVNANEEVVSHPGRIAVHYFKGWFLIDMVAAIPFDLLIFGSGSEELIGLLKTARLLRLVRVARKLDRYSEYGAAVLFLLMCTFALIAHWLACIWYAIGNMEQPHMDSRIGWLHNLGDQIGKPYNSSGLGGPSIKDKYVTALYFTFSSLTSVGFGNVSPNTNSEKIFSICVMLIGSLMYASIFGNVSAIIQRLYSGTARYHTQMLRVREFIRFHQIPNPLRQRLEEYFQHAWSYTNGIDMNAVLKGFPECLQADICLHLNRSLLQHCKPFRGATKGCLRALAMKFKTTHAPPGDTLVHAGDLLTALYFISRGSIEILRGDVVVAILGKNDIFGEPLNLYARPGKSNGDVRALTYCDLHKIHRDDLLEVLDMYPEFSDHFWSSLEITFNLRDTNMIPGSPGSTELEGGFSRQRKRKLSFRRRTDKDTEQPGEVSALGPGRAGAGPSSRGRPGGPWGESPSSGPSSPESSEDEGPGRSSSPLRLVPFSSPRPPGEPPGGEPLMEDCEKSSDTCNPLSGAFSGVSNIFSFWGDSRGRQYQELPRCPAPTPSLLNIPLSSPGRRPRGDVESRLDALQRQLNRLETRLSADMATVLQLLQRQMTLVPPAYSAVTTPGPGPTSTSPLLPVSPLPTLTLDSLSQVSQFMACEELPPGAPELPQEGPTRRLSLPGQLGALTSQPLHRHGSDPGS
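Further: peak tail current of the secondary pulse compared with the same well before compound.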

In order of rising “hERG current change (%, negative = inhibition) at 10uM” value:
1. OCCC1CN(CCCc2ccccc2)CCN1CCc1ccccc1 (stereo not drawn)  -77.2%
2. Cc1ccc(CN2CCN(CCCc3ccccc3)CC2CCO)cc1 (stereo not drawn)  -76.4%
3. CC(C)/C=C/CN1CCN(CCCc2ccccc2)C(CCO)C1 (stereo not drawn)  -73.4%
4. OCCC1CN(CCCc2ccccc2)CCN1Cc1ccc(F)cc1 (stereo not drawn)  -66.6%
5. O=C(Nn1c(-c2ccc(Br)cc2)nc2ccccc2c1=O)c1ccc([N+](=O)[O-])cc1  -66.6%
6. OCCC1CN(CCCc2ccccc2)CCN1Cc1ccccc1 (stereo not drawn)  -64%
7. Cc1cccc(-c2nc3ccccc3c(=O)n2NC(=O)/C=C/c2ccc([N+](=O)[O-])cc2)c1  -60.7%
8. CC(C)(C)CN1CCN(CCCc2ccccc2)C(CCO)C1 (stereo not drawn)  -53.7%
9. C=CCOC(=O)C1=C(C)NC(SCC(=O)N(CC)CC)=C(C#N)C1c1ccco1 (stereo not drawn)  -51.3%
10. CC(C)CCN1CCN(CCCc2ccccc2)CC1CCO (stereo not drawn)  -46.6%
11. CC(C)CN1CCN(CCCc2ccccc2)C(CCO)C1 (stereo not drawn)  -35.5%
12. CSc1ccccc1NC(=O)c1ccc(N2CC3CC(C2)c2cccc(=O)n2C3)c(NC(=O)c2ccncc2)c1 (stereo not drawn)  -30.1%
13. Cc1nc(-c2ccc(Cl)cc2)sc1C1(C)CC(c2ccc(C#N)cc2)=NO1 (stereo not drawn)  -29.2%
14. CC(C)=CCN1CCN(CCCc2ccccc2)CC1CCO (stereo not drawn)  -26.8%
15. CCOc1ccc(CCNC(=O)COC(=O)Cc2ccc(F)cc2)cc1OCC  -26.6%
16. CCOc1ccc2nc(SCC(=O)NCc3ccc4c(c3)OCO4)[nH]c2c1  -24.2%
17. O=C(/C=C/c1cccc([N+](=O)[O-])c1)Nn1c(-c2ccccc2F)nc2ccccc2c1=O  -23.1%
18. COCCCn1c(=O)c2sccc2n2c(CCCC(=O)N(C)Cc3ccco3)nnc12  -22.8%
19. C=CCOC(=O)C1=C(C)NC(SCC(=O)N(CC)CC)=C(C#N)C1c1ccccc1 (stereo not drawn)  -21.9%
20. CC(C)CCNC(=O)C(c1ccco1)N(CCCO)C(=O)Cn1nnc(-c2ccc(F)cc2)n1 (stereo not drawn)  -20.2%
21. CCC(CC)N1CCN(CCc2ccccc2)C(CCO)C1 (stereo not drawn)  -19%
22. O=C(Nn1c(-c2ccccc2)nc2ccccc2c1=O)c1ccc([N+](=O)[O-])cc1  -15.4%
23. O=C(NCCS(=O)(=O)N1CCN(c2ccc(F)cc2)CC1)C12CC3CC(CC(C3)C1)C2  -10.5%
24. CCOc1ccc(Br)cc1S(=O)(=O)N1CCC(C(N)=O)CC1  -8.56%
25. Cn1cccc1C(=O)NC(=O)COC(=O)c1ccccc1O  -6.93%
26. CCCNc1ccc(C(=O)OCC)cc1[N+](=O)[O-]  -6.67%
27. COc1ccc2c(c1)c(C(C)=O)c(C)n2CCc1ccc(OC)c(OC)c1  -6.52%
28. CS(=O)(=O)c1ccc([C@@H](O)[C@@H](CF)NC(=O)C(Cl)Cl)cc1  -5.39%
29. CC(C)N1CCN(CCCc2ccccc2)CC1CCO (stereo not drawn)  -4.39%
30. COc1ccc2ccc(O)c(CN3CCN(S(=O)(=O)c4cc([N+](=O)[O-])ccc4C)CC3)c2c1  -4.29%
31. CC(C)(C)CN1CCN(CC#Cc2ccccc2)CC1CCO (stereo not drawn)  0.803%
32. O=S(=O)(Nc1ccc2ccccc2c1)c1ccccc1  1.5%
33. COc1ccc(OC)c(CNc2ccc(F)c(Cl)c2)c1  2.7%
34. COc1ccc(C(=O)n2nc(-c3ccco3)nc2SC)cc1OC  3.41%
35. [Cl-].c1ccc(Cc2cc[n+](Cc3ccccc3)cc2)cc1  4.13%
36. O=C(Nc1ccccc1N1CCCC1)c1cccnc1Cl  4.72%
37. CN(c1ccc(C(=O)NCc2ccco2)cc1)S(C)(=O)=O  5.87%
38. Cc1ccc(OCc2nnc(SCC(=O)Nc3ccc4c(c3)OCCO4)n2Cc2ccco2)cc1  6.31%
39. COc1ccccc1NC(=O)c1ccc(N2CC3CC(C2)c2cccc(=O)n2C3)c(NC(=O)c2cccnc2)c1 (stereo not drawn)  6.33%
40. COc1cc(NS(=O)(=O)c2ccc(NC(=O)C3CCCO3)cc2)nc(OC)n1 (stereo not drawn)  6.87%
41. CC(C)c1ccc(/C=C(\c2nc3ccccc3[nH]2)S(=O)(=O)c2ccccc2)cc1  8.64%
42. Cc1cc(C(=O)Nn2c(-c3ccc(Br)cc3)nc3ccccc3c2=O)ccc1[N+](=O)[O-]  8.86%
43. CCN(CC)C(=O)CSC1=C(C#N)C(c2ccco2)C(C(=O)OCCOC)=C(C)N1 (stereo not drawn)  10.5%
44. O=C(c1ccc(CS(=O)c2cccc(Cl)c2)o1)N1CCOCC1 (stereo not drawn)  10.8%
45. CSc1ccccc1NC(=O)CSc1nnc(CNC(=O)c2ccccc2F)n1C  11.2%
46. Cc1cccc(Cl)c1NC(=S)NCCc1ccccn1  11.9%
47. Cc1ccccc1-n1c(-c2ccc(Br)o2)n[nH]c1=S  13.5%
48. COc1ccc(C2Nc3ccccc3C(=O)N2NS(=O)(=O)c2ccccc2)cc1OC (stereo not drawn)  13.5%
49. Cc1cccc(-c2nc3ccccc3c(=O)n2NC(=O)c2ccc([N+](=O)[O-])c(C)c2)c1  14.5%
50. NC(=O)C1CCN(C(=O)c2cc3n(n2)C(C(F)(F)F)CC(c2ccco2)N3)CC1 (stereo not drawn)  14.8%
51. CCOC(=O)c1cc(-c2ccc(OC)cc2)nn1-c1ccc(C(=O)O)cc1  16.3%
52. Cc1ccc(C(C(=O)NCc2ccco2)N(C(=O)Cc2cccs2)c2cccnc2)cc1 (stereo not drawn)  20.4%
53. COc1ccc(C(=O)NC(=S)Nc2nc(C)cc(C)n2)cc1Br  23.1%
54. S=c1[nH]nc(-c2ccccc2)n1/N=C/c1ccc(-c2ccccc2Cl)o1  25.4%
